In PubChem BioAssay (NCI):
About 83,000 compounds went through this panel and 20% of them were active in at least one assay; those are over-represented in the sample as a whole.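 The endpoint reported here, percent growth, reads 100 for growth as untreated, 0 for no net growth and -100 for all cells dead.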 A number with no mark means an inactive call. The source made the active and inactive calls.

What follows are compounds tested on HOP-62 NSCLC (assay: NCI-60 one-dose screen, 48 h (100 = growth as untreated, 0 = no growth, -100 = all killed)). Settings: 10 µM unless noted.
Procedure: Growth inhibition of the HOP-62 human Non-Small Cell Lung tumor cell line is measured as a screen for anti-cancer activity. Cells are grown in 96 well plates and exposed to the test compound for 48 hours. Compounds are tested at a single concentration, which is 10^-5 M for most compounds. The reported endpoint is percent growth (GI% or GIPRCNT), where numbers from 0 - 100% represent growth inhibition, and numbers from -100% - 0 represent cell death. For example, a value of 40 represents 60% growth inhibition. A value of 0 means no net growth occurred over the course of the experiment. A value of -40 indicates 40% of cells at the beginning of the experiment died by the end of the experiment. A value of -100 means all cells are dead at the end of the experiment.
NCI-60 Human Tumor Cell Lines Screen was performed using the standard one-dose NCI protocol, which is described in more detail at https://dtp.cancer.gov/discovery_development/nci-60/default.htm.
Compounds with GIPRCNT values below 10 were considered active. Activity score was based on GIPRCNT using the following formula: […]
Score is 0 for GIPRCNT values of 100 or above, 50 for GIPRCNT values of 0, and 100 for GIPRCNT values of -100.

Compared with `CCc1c(C(=O)Nc2ccc3ccccc3c2)[nH]c(C)c1C(C)=O`, `C=CCc1cc(Cl)cc2c(OC(C)=O)c(C(C)=O)c(-c3ccccc3)nc12` is lower in growth: 96.1% for the first, 89.2% for the second.

Compared with `CN(C)c1nc(N)c(N=O)c(N)n1`, `Nc1nc(N)c2nc(CNc3ccc(C(=O)CC(CCC(=O)O)C(=O)O)cc3)cnc2n1` (stereo not given) is lower in growth: 107% for the first, 39.8% for the second.

Going from `COc1ccc(C2CC(c3cccs3)=NN2c2ccc(S(=O)(=O)NC(=O)Nc3ccc(C)cc3)cc2)cc1` (stereo not given) to `COc1ccc(C2=NN(c3ccc(S(N)(=O)=O)cc3)C(c3cn(-c4ccccc4)nc3-c3ccc(Cl)cc3)C2)cc1` (stereo not given), the growth rises from 76.9% to 95.3%.

Going from `CCOC(=O)C1=C(CSC(=S)N(C2CCCCC2)C2CCCCC2)N(C)C(=O)NC1c1ccccc1` (stereo not given) to `COC(=O)c1ccc2nc(-c3cc4ccccc4n3C)n(CCCCOc3cc4c(cc3OC)C(=O)N3CCC[C@H]3C=N4)c2c1`, the growth falls from 63.1% to 15.6%.

Compared with `NC(=O)NC(=O)/C=C/C(=O)OCCCl`, `CC/C=C\C[C@H](O)C/C=C1/C(=O)C(Cl)=C[C@@H]1C/C=C\CCCC(=O)O` is lower in growth: 114% for the first, 96.8% for the second.

First: COc1cccc(/C=C2\SC(N3CCN(c4ccccn4)CC3)=NC2=O)c1
Second: C=CCOc1cccc(/C=C/C(=O)c2sc(Nc3cccnc3)nc2C)c1
The growth of the first is higher: 93.6% for the first, 68.2% for the second.

Going from `COc1cccc(-c2nc3sccn3c2-c2ccnc(NCCNS(=O)(=O)c3ccccc3)n2)c1` to `O=S(=O)(NCCCNc1nccc(-c2c(-c3ccccc3)nc3sccn23)n1)c1ccc(F)cc1`, the growth falls from 114% to 89%.

Compared with `CC(Cc1nnc(SCC(=O)Nc2ccc(I)cc2)n1N)c1ccccc1` (stereo not given), `CCOC(=O)c1ccccc1NC(c1ccccc1)c1ccc2cccnc2c1O` (stereo not given) is lower in growth: 71% for the first, 16.4% for the second.

Compared with `CC(C)(C)c1ccc(S(=O)(=O)Oc2ccc3c4c(c(=O)oc3c2)CCCCC4)cc1`, `COc1ccc(-c2nnc(COc3ccc(NS(=O)(=O)c4ccc(OC)cc4)cc3F)o2)cc1` is higher in growth: 85.2% for the first, 93.9% for the second.

Going from `OC1CC2c3ccccc3C1c1ccccc12` (stereo not given) to `Nc1ccccc1C#C/C=C\C#Cc1cccc(O)c1`, the growth falls from 108% to 40.2%.

Compared with `O=C1c2ccccc2C(=O)c2c1oc1oc3c(c(=O)c21)c(=O)n(-c1ccccc1)c1ccccc31`, `CCn1c(=O)c2c(=O)c3c4c(oc3oc2c2ccccc21)C(=O)c1ccccc1C4=O` is higher in growth: 36.1% for the first, 80.3% for the second.

First: CCC(=O)Oc1cc(/C=C/C(=O)O[C@H]2C[C@H]3CN4CCc5c([nH]c6cc(OC)ccc56)[C@@H]4C[C@@H]3[C@@H](C(=O)OC)[C@@H]2OC)ccc1OC
Second: COc1ccc(/C=C2\CCCC3=C2NC(C)=NC3c2ccc(OC)c(OC)c2)cc1OC (stereo not given)
The growth of the first is higher: 89% for the first, 32.1% for the second.

Compared with `Cc1ccc2nc(SCn3nnc4ccccc4c3=O)[nH]c2c1`, `O=C1Nc2cc(Cl)ccc2Oc2cc(Oc3ccccc3)ccc21` is lower in growth: 88.9% for the first, 64.1% for the second.

First: N#Cc1ncc(-c2ccc(F)c(F)c2F)c(NC2CCCCCC2)n1
Second: Cc1cccc(NC(=O)c2sc3nc4c(cc3c2N)CCC4)c1C
The growth of the first is higher: 82.3% for the first, 35.6% for the second.

Compared with `O=S(=O)(NCCCNc1nccc(-c2c(-c3ccc(O)cc3)nc3sccn23)n1)c1ccc(F)cc1`, `Cc1ccc(C2=NN(c3ccc(S(N)(=O)=O)cc3)C(c3cn(-c4ccccc4)nc3-c3ccccc3)C2)cc1` (stereo not given) is higher in growth: 10% for the first, 105% for the second.

Going from `O=C(CSc1nc(-c2ccc(Cl)cc2)cn1-c1ccc(Cl)cc1)c1ccc(Br)cc1` to `COc1cc(C(=O)/C=C/c2cc(C(=O)c3cc(OC)c(OC)c(OC)c3)ccc2OC)ccc1N`, the growth falls from 48.3% to 43.2%.

Going from `CC(=O)OCC1OC(OCC2OC(OC(C)=O)C(OC(C)=O)C(OC(C)=O)C2OC(C)=O)C(OC(C)=O)C(OC(C)=O)C1OC(C)=O` (stereo not given) to `CC(=O)Nc1nc(C(=O)N2N=C(C)/C(=C/c3cccs3)C2=O)cs1`, the growth rises from 97.5% to 99.1%.

First: COc1cc(C2C=C(C)N=C3SC(C)=NN32)cc(OC)c1OC (stereo not given)
Second: COc1cc(C2C=C(C)N=C3SC=CN32)cc(OC)c1OC (stereo not given)
The growth of the first is lower: 95.9% for the first, 106% for the second.

`CCN(Cc1ccc(CN(CC)C(=O)C(Cl)(Cl)Cl)cc1)C(=O)C(Cl)(Cl)Cl` gave a growth of 98.2%.

With `NC(=O)c1cccc(N2Cc3ccccc3OC3=C2C(=O)c2c(O)ccc(O)c2C3=O)c1` the growth was -42% (active).
In the case of `N=C(N)c1ccc(-c2ccc(-c3ccc(Cl)cc3)o2)nc1`, the growth is reported as -85.5% (active).
In the case of `COc1cc(NS(C)(=O)=O)ccc1Nc1c2ccc([N+](=O)[O-])cc2nc2c(C)cccc12`, the growth is reported as -2.67% (active).
